Measurements published in the supplement of paper PMC7866885, “A novel bicyclic 2,4-diaminopyrimidine inhibitor of Streptococcus suis dihydrofolate reductase” (PeerJ, 2021).
± gives the standard deviation.

These compounds were tested on Streptococcus suis HE06 (assay: percent growth relative to DMSO control; higher = less growth inhibition). Details: 10 µM; incubation time 18 h.
Description: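 CLSI broth microdilution: 5x10^4 CFU of Streptococcus suis (strain P1/7 or HE06) incubated with 10 µM Pathogen Box compound in cation-adjusted Mueller Hinton broth, 37 °C, 5% CO2, 18 h. Growth read as OD600 and expressed as percent of the DMSO-treated control (100%); mean ± SD of three independent experiments.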

SMILES	percent growth [%]
CS(=O)(=O)N1CCC(CCn2nc(Cc3cccc4ccccc34)c3c(N)ncnc32)CC1	90.3 ± 15
O[C@@H](c1cc(C(F)(F)F)nc2c(C(F)(F)F)cccc12)[C@H]1CCCCN1	94 ± 6.1
CC(Oc1ccccc1)C(=O)Nc1nc(-c2ccccn2)cs1 (stereo not drawn)	2.67 ± 2.8
CNc1snc(C)c1C(=O)NCCOc1ccc(OC)cc1	102 ± 22
COc1ccc(-c2nc(-c3cccc(NC(=O)Cc4ccc(F)cc4)c3)no2)cc1OC	83 ± 3.5
CC(C)n1ncc2c(C(=O)NCC(c3cccs3)N3CCOCC3)cc(-c3ccccc3)nc21 (stereo not drawn)	89.9 ± 4.6
Cc1nnc(NC(=O)c2cn(-c3ccccc3)nc2-c2ccccc2C)o1	0.31 ± 0.38
NCC(c1cccs1)S(=O)(=O)c1ccccc1 (stereo not drawn)	111 ± 30
O=C(NC1CCN(c2ccnc3ccccc23)C1)c1cccc(C(F)(F)F)c1 (stereo not drawn)	106 ± 30
C[C@H](C(N)=O)N1CCCC[C@H]1c1ccc(OCc2cccc(F)c2)cc1	85.5 ± 23
O=C(NCCN1CCCC1)c1cc(NCCN2CCOCC2)nc2ccc(Cl)cc12	95.2 ± 4.7
Cc1cc(C)n2nc(C(=O)Nc3cc(C(F)(F)F)ccc3N3CCOCC3)nc2n1	240 ± 280
CCOc1ccc(-c2nc(NC(=O)CS(=O)(=O)c3ccccc3)sc2C)cc1	76.9 ± 15
COc1cc(C2=NCCN2)cc2cc(-c3ccc(C4=NCCN4)cc3)oc12	106 ± 34
COc1ccc(Nc2ccccc2NC(=O)c2ccc(O)nc2)cc1	86.7 ± 11
O=C(Nc1cnc2ccccc2c1)c1cccc(-n2cnnn2)c1	110 ± 2.4
Nc1ncc(-c2ccc(C(F)(F)F)nc2)cc1-c1ccc(C(F)(F)F)nc1	98.8 ± 13
CCOC(=O)c1c(NC(=O)c2c(F)c(F)c(F)c(F)c2F)sc(C(N)=O)c1C	91.9 ± 6
